TEAD-YAP inh = TEAD-YAP interaction inhibition. HEK-TIYL cells, TEAD-Gal4/YAP UAS-luciferase luminescence. inhibition, % at 9.12 µM. 1.4% of 640,000 active; in the data active = inhibition above about 32%;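 also: 0% = median of test compound wells and 100% = reference inhibitor wells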
MITF primary = inhibitors of human MITF; AlphaScreen MITF homodimerization, bead proximity signal; O75030; 0.91% of 650,000 active; inhibition, % at 2.6 µM; in the data active = inhibition above about 50%;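 also: 0% = vehicle wells with protein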
GPR151 ag = activators of human GPR151. PathHunter beta-arrestin GPR151 cells, luminescence. activation, % at 11.2 µM. 1% of 650,000 active; in the data active = activation above about 4.9%;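 also: 0% = median of compound wells and 100% = cells with positive control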
Target sequence (Q8TDV0 whole entry, looked up): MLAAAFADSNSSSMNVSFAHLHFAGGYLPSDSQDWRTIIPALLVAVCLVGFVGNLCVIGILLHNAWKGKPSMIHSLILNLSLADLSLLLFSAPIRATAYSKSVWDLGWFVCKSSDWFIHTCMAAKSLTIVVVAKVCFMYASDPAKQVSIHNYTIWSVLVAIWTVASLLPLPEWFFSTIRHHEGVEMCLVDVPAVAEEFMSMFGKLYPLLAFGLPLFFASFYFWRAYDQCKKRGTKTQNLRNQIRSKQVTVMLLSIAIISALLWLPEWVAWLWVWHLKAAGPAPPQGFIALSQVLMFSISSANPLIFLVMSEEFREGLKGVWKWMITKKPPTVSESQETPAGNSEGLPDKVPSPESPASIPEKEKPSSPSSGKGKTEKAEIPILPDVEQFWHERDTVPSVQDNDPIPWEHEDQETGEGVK
FBW7 act = human FBW7 E3 ligase activation, primary screen. 0.13% of 650,000 active. normalized activity (activation), % at 26.1 µM. AID 1259310. AlphaScreen FBW7–phospho-cyclin E peptide binding, activator screen; in the data active = normalized activity above about 1.9%;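 also: purified mutant Fbw7 with reduced substrate affinity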
MITF confirm = human MITF inhibition, confirmation; inhibition, % at 2.6 µM; AID 1259372; shares compounds with MITF primary; AlphaScreen MITF homodimerization, biotin/His-MITF beads; 16% of 4,700 active;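 active = inhibition above a cutoff derived from the DMSO control wells, cut at about 28% in these data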;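 also: 0% = MITF dimer wells with DMSO only; inhibitors lower the bead chemiluminescence by keeping MITF from dimerizing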
AS interf DR = optically interferes with AlphaScreen signal in dose response; IC50, µM; AID 1259373; shares compounds with MITF primary; AlphaScreen optical interference counterscreen, cell-free; 6% of 480 active; call rule not given here
AS interf ctr = AlphaScreen optical interference, counter-screen; LysRS AlphaScreen counterscreen, signal interference, triplicate; shares compounds with MITF primary; AID 1259376; inhibition, % at 2.6 µM; 7.6% of 4,700 active;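 active = inhibition above a cutoff derived from the DMSO control wells, cut at about 30% in these data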
* marks the source's active call; other numbers are inactive results; . = not tested or not shown. Sampled rows, rich in hits. Any-hit rate of the full collection: about 3.4%.

SMILES	TEAD-YAP inh	MITF primary	GPR151 ag	FBW7 act	MITF confirm	AS interf ctr	others
COc1ccc([N+](=O)[O-])cc1NC(=O)c1ccc(F)cc1	-1.5	57.4*	2.7	-0.1	-11.7	-10.8
O=C1N(CC2CC2)CCN1c1ccc(C(F)(F)F)cn1	-50.7	54.9*	0.6	0.5	6.0	14.0
CCn1ccc(C(=O)Nc2nc(-c3ccccn3)cs2)n1	-22.8	83.4*	3.0	-1.3	72.7*	100.6*
COc1ccc(CN2CCC(N3CCN(c4ccccc4)CC3)CC2)cc1OC	18.9	55.7*	-1.7	0.0	-6.4	-9.7
O=C(NCCc1ccncc1)c1csc(-n2cccc2)n1	-1.4	52.0*	0.2	-0.3	4.5	8.1
COc1ccc(-c2coc3cc(OCCN4CCC(C)CC4)ccc3c2=O)cc1	-29.9	-4.7	-0.5	-0.2	.	.
CCOC(=O)CCNC(C)C1COc2ccccc2O1 (configuration not stated)	4.0	51.1*	0.7	-0.2	10.6	12.6
COc1cccc(CN2CCN(Cc3ccccn3)CC2)c1	5.7	51.4*	-0.8	-0.1	-2.4	-7.7
O=[N+]([O-])c1ccccc1CN1CCN(C2CCCC2)CC1	1.3	72.9*	-0.5	-0.1	9.1	1.7
Clc1ccc(CN2CCN(C3CC4CCC3C4)CC2)cc1 (configuration not stated)	-8.5	78.9*	-0.2	-0.1	15.9	18.5
O=C(c1ccc([N+](=O)[O-])cc1)N1CCN(Cc2cccnc2)CC1	5.5	74.2*	1.3	0.8	6.4	18.0
O=C(NCCc1ccccc1)C1CCN(C(=O)NCc2ccccc2)CC1	1.1	6.3	0.5	-0.2	.	.
CC(C)C(=O)NC(C)c1nc(-c2cccnc2)n[nH]1 (configuration not stated)	4.1	2.6	0.3	0.4	.	.
CCN(C(=O)C1COc2ccccc2O1)C12CC3CC(CC(C3)C1)C2 (configuration not stated)	5.4	60.8*	-1.8	0.4	70.7*	1.1	AS interf DR=>6.83
COc1cc(OC)cc(C(=O)N2CCN(Cc3ccccn3)CC2)c1	-6.1	57.4*	-0.6	0.3	14.7	18.0
Cc1c(C(=O)O)[nH]c2c1C(=O)CC(c1ccccc1)C2 (configuration not stated)	11.2	8.0	0.0	0.0	.	.
COc1cc(C(=O)Nc2ccc3oc(-c4cc(Cl)ccc4Cl)nc3c2)cc(OC)c1OC	3.7	13.1	-1.4	0.2	.	.
CC1(C)CC(=O)c2sc(NC(=O)CCOc3ccccc3)nc2C1	9.2	5.7	-0.7	-0.1	.	.
CN(C)CCCN(CCCN(C)C)Cc1cccc(C(F)(F)F)c1	6.4	56.7*	2.4	-0.1	-6.1	-4.4
CCOC(=O)N1CCN(C(=O)C2CCN(Cc3ccc(Cl)cc3)CC2)CC1	-0.4	54.4*	0.5	0.1	9.5	8.5
CCOC(=O)C1CCN(C(=O)C2CCN(Cc3cccc(OC)c3)CC2)CC1	10.4	52.1*	1.1	-0.1	6.2	6.5
Cc1ccccc1C(=O)Nc1c2c(nn1-c1ccc([N+](=O)[O-])cc1)CSC2	-3.9	61.2*	1.1	0.0	1.9	8.6
O=C(CSc1nc(-c2ccccc2)cc(C(F)(F)F)n1)N1CCOCC1	-2.5	2.5	0.9	-0.1	.	.
O=C(Nc1cccc(O)c1)c1cc(-c2cccnc2)on1	-17.8	-12.2	-2.2	0.1	.	.
CC(=O)Nc1ccc(NC(=O)c2ccc(C(=O)Nc3ccc(NC(C)=O)cc3)c(-c3ccccc3)c2)cc1	2.4	9.2	-0.4	0.3	.	.
SMILES	TEAD-YAP inh	MITF primary	GPR151 ag	FBW7 act	MITF confirm	AS interf ctr	others
CS(=O)(=O)c1ccccc1C(=O)Nc1nc(-c2ccccn2)cs1	18.8	57.0*	0.8	-1.8	37.5*	100.3*
Cc1ccccc1-c1nc2cc(NC(=O)c3ccc(Cl)cc3)ccc2o1	-33.0	-8.9	-0.5	-0.3	.	.
CCC(C)c1ccccc1OCCCNCCO (configuration not stated)	13.0	59.4*	-2.5	0.4	-6.1	-6.4
CC(=O)c1[nH]c(C)c(C(C)=O)c1C	-5.9	-6.4	-0.6	-0.1	.	.
COc1ccc(C(=O)Oc2ccc(C=C3C(=O)NC(=O)NC3=O)cc2OC)cc1	7.7	9.3	-2.0	-1.0	.	.
COc1ccc(CN2CCN(Cc3ccc4c(c3)OCO4)CC2)cc1	-2.6	64.1*	0.2	-0.1	13.8	12.7
COc1cc(CN2CCN(Cc3cccc(OC)c3OC)CC2)c([N+](=O)[O-])cc1OC	-8.6	51.9*	0.3	0.0	4.2	2.9
COc1ccc(C(=O)N2CCN(Cc3cccnc3)CC2)cc1OC	7.1	77.9*	-1.4	-0.1	16.5	8.2
COc1ccc(C(=O)N2CCN(Cc3ccccc3)CC2)cc1	1.1	46.8	0.2	0.1	.	.

Bioassay records from PubChem.
